MEKK2mut PB1 HTS: MEK5 binding signal on mutant MEKK2 PB1, primary screen, biochemical, multiplex bead flow cytometry, Alexa488-MEK5. percent response, % at 10 µM. actives 0.35% (n = 290,000). Alexa488-MEK5 binding to MEKK2 mutant; in the data active = percent response above about 24%, passing the limit was not always enough
MEKK2wt PB1 HTS: modulators of MEK5 binding to wildtype MEKK2, primary screen, biochemical, multiplex bead flow cytometry, Alexa488-MEK5; Mitogen-activated protein kinase kinase kinase 2 (Homo sapiens), Q9Y2U5; binding response (% of control), % at 10 µM; actives 1.1% (n = 290,000); Alexa488-MEK5 binding to MEKK2 WT; actives lie on both sides; in the data active = binding response below about 67% or above about 130%
CHT inh: inhibitors of human choline transporter CHT; actives 0.86% (n = 310,000); B-score at 10 µM; High affinity choline transporter 1 (Homo sapiens), Q9GZV3; CHT-expressing cells, membrane potential dye, choline response; hits give low values;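 active = B-score over 3 SD under the library average, and starting fluorescence ratio not unusually high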;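 note: choline stimulus applied at its EC90 after an EC20 pre-addition; B-score computed on integrated fluorescence ratio after choline addition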
CHT allo act: CHT positive allosteric modulators, primary screen, cell-based, membrane potential dye, choline EC20; CHT-expressing cells; hits give high values; LV-AA mutant CHT in HEK293 cells; B-score at 10 µM; actives 0.49% (n = 310,000); AID 488977, 2010;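 active = initial fluorescence not abnormally high and integrated response B-score, plate-corrected, over 3 SD above library mean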
MEKK3 PB1 HTS: modulators of MEKK3-MEK5 PB1 binding, primary screen, biochemical, wildtype MEKK3, multiplex bead flow cytometry, Alexa488-MEK5 | Mitogen-activated protein kinase kinase kinase 3 (Homo sapiens), Q99759 | bead-based flow cytometry, Alexa488-MEK5 binding to MEKK3; actives lie on both sides; 0 = blocked by unlabeled MEK5, 100 = vehicle | binding response (% of control), % at 10 µM | actives 1.4% (n = 290,000);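 active = binding response more than 3 SD above or below the average of its plate-row segment, actives on both sides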;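 note: Alexa488 bead fluorescence after subtracting the streptavidin-only scavenger bead signal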
Target sequence (Q99759 whole entry, looked up): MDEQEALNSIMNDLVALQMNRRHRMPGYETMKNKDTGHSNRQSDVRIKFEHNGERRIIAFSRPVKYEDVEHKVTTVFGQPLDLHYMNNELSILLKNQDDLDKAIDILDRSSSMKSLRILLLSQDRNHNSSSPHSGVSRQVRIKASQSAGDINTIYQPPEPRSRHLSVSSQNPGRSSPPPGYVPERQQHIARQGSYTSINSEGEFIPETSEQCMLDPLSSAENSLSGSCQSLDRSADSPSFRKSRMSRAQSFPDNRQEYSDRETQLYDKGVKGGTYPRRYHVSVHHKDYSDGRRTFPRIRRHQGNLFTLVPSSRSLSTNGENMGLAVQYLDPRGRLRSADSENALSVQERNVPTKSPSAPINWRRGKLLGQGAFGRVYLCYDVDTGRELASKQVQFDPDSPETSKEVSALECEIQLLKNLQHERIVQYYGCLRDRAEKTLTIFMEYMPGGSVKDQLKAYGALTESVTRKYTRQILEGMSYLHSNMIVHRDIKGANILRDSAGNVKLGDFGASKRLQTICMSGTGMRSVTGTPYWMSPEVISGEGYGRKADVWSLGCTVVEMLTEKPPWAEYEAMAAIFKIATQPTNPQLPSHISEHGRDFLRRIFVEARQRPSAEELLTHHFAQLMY
Mot1-301 SUMO: yeast Mot1-301 growth rescue at high temperature, primary screen, SUMOylation pathway inhibitor project, S. cerevisiae, ATP luminescence, 38.5C. S. cerevisiae Mot1-301 growth rescue; percent above DMSO median, 100 means doubled. growth rescue, % at 18.8 µM. actives 1% (n = 320,000);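 active = every valid replicate shows activation above 250% relative to neutral control wells; inactive = the rest, any valid replicate at or below 250%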
MEKK2wt confirm: modulators of MEK5 binding to wildtype MEKK2, confirmation, biochemical, single concentration, multiplex bead flow cytometry; shares compounds with MEKK3 PB1 HTS; Alexa488-MEK5 binding to MEKK2 WT; actives lie on both sides; binding response (% of control), % at 10 µM; actives 2.4% (n = 5,900); AID 1892, 2009; in the data active = binding response below about 16% or above about 210%; inactive = in between
MEKK2mut-MEK5: mutant MEKK2 PB1-MEK5 binding signal retest – biochemical, single concentration, multiplex bead flow cytometry, confirmation | Alexa488-MEK5 binding to MEKK2 mutant | shares compounds with MEKK3 PB1 HTS | percent response, % at 10 µM | actives 2% (n = 5,900); in the data active = percent response mostly above about 71%, no sharp cut-off; inactive = mostly below about 38%;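 note: higher means compound restores mutant binding toward wildtype level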
MEKK3-MEK5 inh: MEKK3 wild-type PB1 binding to MEK5, inhibitors, confirmation, biochemical, bead multiplex flow cytometry, single concentration, wildtype | actives 1.8% (n = 5,900) | shares compounds with MEKK3 PB1 HTS | Alexa488-MEK5 binding to MEKK3; hits give low values | binding response (% of control), % at 10 µM;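 active = binding response below 72% of control, or above a set upper limit, though filed actives all read lower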;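 note: lower values mean stronger disruption of MEK5 binding to MEKK3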
Hits are given with their value; - = inactive; . = no result given; [ ] = another dose, or the depositor's remark. An excerpt weighted towards active compounds, which were near 4.1% of everything screened.

SMILES	MEKK2mut PB1 HTS	MEKK2wt PB1 HTS	CHT inh	CHT allo act	MEKK3 PB1 HTS	Mot1-301 SUMO	MEKK2wt confirm	MEKK2mut-MEK5	MEKK3-MEK5 inh
Brc1ccc2[nH]c3c(N4CCc5ccccc5C4)ncnc3c2c1	-	150.0	-	-	-	344.0	-	-	-
CCN(CCNC(=O)C1CCN(Cc2nc(-c3cccc(Cl)c3)oc2C)CC1)c1ccccc1	-	188.0	-	-	-	-	-	-	-
Cc1c(Cl)cccc1NC(=O)c1ccc(-n2ccnc2)nc1	-	50[inhibitor]	-	-	49[inhibitor]	-	-	-	-
CCOC(=O)CN1C(=O)N[C@@H](c2cccc(F)c2)C(C(=O)OC)=C1C	-	-	-	-	-	-	.	.	.
C=CCN(C(=O)CCC(=O)Nc1cc(C)on1)C(C(=O)NC(C)(C)CC)c1cccc(OC)c1OC (stereo not drawn)	-	-	-	-	-	-	.	.	.
CCOc1cc(/C=N/NC(N)=O)cc(Br)c1OCC(=O)Nc1ccccc1C	-	-	-	-	122	-	-	-	-
Cc1ccccc1NS(=O)(=O)c1cc2c3c(c1)CC(=O)N3CCC2	-	-	-	-	-	-	.	.	.
Cc1ccc(S(=O)(=O)N2CCOCC2)cc1NC(=O)COC(=O)COc1cccc2c1OC(C)(C)C2	.	.	-	-	.	-	.	.	.
O=C1CN(C(=O)COC(=O)c2ccc[n+]([O-])c2)c2ccccc2N1	-	-	-	-	-	-	.	.	.
Cc1cc(C)cc(NC(=O)c2ccc(S(=O)(=O)C(F)F)cc2)c1	-	-	-	-	144	-	-	-	-
COc1ccc(-c2cc(C(F)(F)F)c3c(n2)sc2c(O)cc(=O)[nH]c23)c(OC)c1	-	-	-	-	-	-	.	.	.
Cc1ccc(C)c(NC(=S)N=Nc2c(O)n(C)c3ccc(S(=O)(=O)N4CCOCC4)cc23)c1	-	-	-	-	62[inhibitor]	-	-	-	-
O=C(NC(Cc1ccccc1)C(=O)O)/C(=C\c1ccc(Cl)cc1)NC(=O)c1ccco1 (stereo not drawn)	-	-	-	-	-	-	.	.	.
Cc1ccc(S(C)(=O)=O)cc1C(=O)NC(C)C1CC2CCC1C2 (stereo not drawn)	-	-	-	-	-	-	.	.	.
O=C(O)c1ccc(/C=N/NC(=O)c2cc3ccccc3cc2O)cc1	.	.	.	.	.	-	.	.	.
Cc1[nH]n(-c2ccccc2)c(=O)c1/C=N/NC(=O)COc1ccccc1[N+](=O)[O-]	-	-	-	-	158	-	-	-	-
O=C(Nc1ccc(-n2ccc(C(F)(F)F)n2)cc1)Nc1cccc(Cl)c1	74	245	-	-	141	-	-	-	-
Cc1ccc(C(=O)NNC(=S)NC(=O)c2ccccc2)cc1	.	.	-	-	.	-	.	.	.
Cc1ccc(/C=N/NC(=O)c2n[nH]c3c2CCCC3)cc1	-	-	-	-	-	-	.	.	.
O=[N+]([O-])c1ccc(N/N=C/c2cn(-c3ccccc3)nc2-c2ccccc2)cc1	27.0	11.0	-	-	-	-	-	-	-
CCC(C(=O)Nc1ccc(C(=O)Nc2ccccc2C(=O)O)cc1)c1ccccc1 (stereo not drawn)	-	-	-	-	-	-	.	.	.
COc1ccccc1N1CCN(C(=O)Nc2cccc(Cl)c2)CC1	-	-	-	-	-	-	.	.	.
COC(=O)C1=C(C(=O)OC)SC(=C2C(=S)C(C)(C)N(C(=O)C(C)C)c3ccccc32)S1	-	-	-	-	-	-	.	.	.
O=C(CC1NC(=S)NC1=O)c1ccc(Cl)cc1 (stereo not drawn)	-	-	-	-	-	-	.	.	.
Cc1ccc(C(=O)N/C(=C\c2ccc(-c3ccccc3[N+](=O)[O-])o2)C(=O)NCCCN(C)C)cc1	25.0	-	-	-	-	-	-	-	-
SMILES	MEKK2mut PB1 HTS	MEKK2wt PB1 HTS	CHT inh	CHT allo act	MEKK3 PB1 HTS	Mot1-301 SUMO	MEKK2wt confirm	MEKK2mut-MEK5	MEKK3-MEK5 inh
Fc1ccc(CNC(=S)NC2CCCCCC2)cc1	-	-	-	-	-	-	.	.	.
Cc1cc(C(=O)c2cnc(/N=C/N(C)C)s2)cc(C)c1O	-	0.0[inhibitor]	-	-	0.0[inhibitor]	-	-	-	-
N#C/C(=C\c1cn(Cc2ccc(F)cc2)c2ccccc12)C(=O)NCc1ccco1	-	-	-	-	129.0	-	-	-	-
O=C(NNc1c(Cl)cncc1Cl)c1sccc1Cl	-	-	-	-	132	-	-	-	-
CCOC(=O)CCC(NC(=O)CCC(=O)NC(CCC(=O)OCC)C(=O)OCC)C(=O)OCC (stereo not drawn)	-	-	-	-	-	-	.	.	.
O=C(NC1CCCC1)c1ccc(S(=O)(=O)N2CCOCC2)cc1	-	-	-	-	131.0	-	-	-	-
COc1cc(/C=N/NC(=O)/C(=C\c2ccc3c(c2)OCO3)NC(=O)c2ccccc2)ccc1O	-	-	-	-	142	-	-	-	-
CCOc1ccc(C(=O)/C=C/c2cn(CN3CCN(C)CC3)c3ccccc23)cc1	41	204	-	-	-	-	-	-	-
Cc1c(C(=O)N(C)c2ccc(Cl)cc2)cnn1-c1ccccc1	-	-	-	-	-	-	.	.	.
COc1ccc(C(=O)C[n+]2cccc3cc(C)ccc32)cc1	241	.	-	-	-	-	-	-	-
Cc1occc1C(=O)NNC(=O)c1ccc(F)cc1	-	-1.0[inhibitor]	-	-	0.0[inhibitor]	-	-	-	-
Cc1nc2c(c(=O)c3ccccc3n2C)c(=O)n1C1CCCCCC1	-	-	-	-	-	-	.	.	.
CC(C)c1ccc(Nc2c([N+](=O)[O-])c(=O)n(C)c3ccccc23)cc1	-	-	-	-	-	-	.	.	.
CCCCN(CC)C(=O)Cc1ccc(Br)cc1	-	-	-	-	128	-	-	-	-
CCOC(=O)c1cc(CC)sc1NC(=O)CCC(=O)O	-	-	-	-	-	-	.	.	.
